Results with a measured potency or affinity are listed apart. Values without a mark were called inactive.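 How the source made its calls: active means fitted half-maximal concentration for loss of cell signal no higher than twice the top valid tested concentration; inconclusive means flat curve at 30 to 70% inhibition, or poor fit; inactive means flat within 30%, signal rise, or potency above limit.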
Experiment: cytotoxicity toward MDA-MB-231 breast cancer cells – cell-based, CellTiter-Glo luminescence, cherry-pick, cytotoxicity control for RAD54 inhibitor project, dose response (AID 651692);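 further: 0% = median of sample compound wells and -100% = staurosporine control wells; more negative values mean stronger loss of viable cell signal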
Conditions: MDA-MB-231 viability, 24 h; series mostly up to 26 µM; activity change, negative = growth inhibition: at the top concentration

Row | Compound | activity change, negative = growth inhibition [%]
1 | Clc1ccc2[nH]c3c(NCCCN4CCOCC4)ncnc3c2c1 | -0.34
2 | NC1CCN(c2c(F)cc3c(=O)c(C(=O)O)cn(C4CC4)c3c2Cl)C1 (stereo not given) | 16
3 | CCCCN(CC)CCCNC(=S)Nc1ccc2nc(N3CCN(C)CC3)cc(C)c2c1 | -1.01
4 | CCN1CCN(C(=S)Nc2ccc3nc(N4CCN(C)CC4)cc(C)c3c2)CC1 | -0.729
5 | Cn1c(NCCN2CCCC2)nc2cc(-c3ccsc3)sc2c1=O | 4.38
6 | Cc1ccc2nc3c(c(Nc4ccc(O)cc4)c2c1)CCC3 | -3.8
7 | CCN(CC)CCn1c2ccccc2c2nc3ccc([N+](=O)[O-])cc3cc21 | -13.4
8 | COc1ccc(C)c2sc(N(CCN(C)C)C(=O)c3ccc4ccccc4c3)nc12 | -20.6
9 | CC1CCc2sc3nc(N4CCN(CCO)CC4)n4ncnc4c3c2C1 (stereo not given) | -3.77
10 | Oc1ccc(Nc2ccnc3cc(Cl)ccc23)cc1 | -1.5
11 | CCCCN(CC)CCCNC(=O)c1cc2c(-c3ccc(OC)c(OC)c3)nn(C)c2s1 | 5.82
12 | CCNC1CCC(Nc2ccnc3cc(Cl)ccc23)CC1 (stereo not given) | 5.14
13 | CCN1CCN(C(=S)Nc2ccc3nc(N4CCN(CC)CC4)cc(C)c3c2)CC1 | -3.41
14 | COc1ccc(-c2nn(C)c3sc(C(=O)NCCN(C)C)cc23)cc1OC | 5.24
15 | NCCN1CCN(CCN)CC1 | 1.41
16 | CN(C)CCCNc1nc(-c2ccccc2)nc2ccccc12 | 4.91
17 | CCOC(=O)c1cnc2c(C)c(Cl)ccc2c1NCCCN1CCOCC1 | 7.57
18 | CCN(CC)CCCNc1nc2cc(OC)c(OC)cc2c2nc(-c3ccccc3)nn12 | -12.7
19 | CN1CCN(CCCNC(=O)c2cc3c(=O)oc4ccccc4c3s2)CC1 | 2.62
20 | CN(C)CCN(C(=O)CN1C(=O)c2ccccc2C1=O)c1nc2cc3c(cc2s1)OCO3 | 4.48

Row | Compound | activity change, negative = growth inhibition [%]
21 | CCN(CC)CCNc1ccc(CO)c2sc3ccccc3c(=O)c12 | -3.91
22 | CN(C)CCNC(=O)c1cccc(-c2cnc3c(NC=O)cc(-c4ccc(C(=O)N5CCOCC5)cc4)cn23)c1 | -0.135
23 | CN1CCN(CCCNC(=O)c2cc3c(-c4ccc(Cl)cc4)nn(C)c3s2)CC1 | -4.78
24 | O=C(COc1ccc2c(c1)oc(=O)c1ccccc12)NCCCN1CCOCC1 | 4.58
25 | COC(=O)c1c(NC(=O)c2ccco2)sc2c1CCN(C(C)C)C2 | -0.516
26 | CC1CCN(CCCNC(=O)c2cc3c(Cl)nc4ccccc4c3s2)CC1 | -10.9
27 | Cc1cc(C)c2c(c1)c1nnc(SCCN3CCCCC3)nc1n2C | -8.21
28 | COc1ccc(N2C(=O)CSC23CCCCC3)cc1 | 4.78
29 | CCN1CCN(c2cc(C)c3cc(NC(=S)N4CCCC(C)C4)ccc3n2)CC1 (stereo not given) | -10.6
30 | CCOC(=O)c1c(NC(C)=O)sc2c(O)c(CN3CCN(CC)CC3)ccc12 | 4.29
31 | COc1ccc(-c2cnc3c(NC(C)=O)cc(-c4cccc(C(=O)NCCN(C)C)c4)cn23)cc1OC | -9.16
32 | CCN1CCN(c2cc(C)c3cc(NC(=S)N4CCC5(CC4)OCCO5)ccc3n2)CC1 | 5.27
33 | c1ccc(-c2nc(NCCCn3ccnc3)c3oc4ccccc4c3n2)cc1 | -13.3
34 | NC(=O)C1CCN(c2nc(-c3cccnc3)cs2)CC1 | 5.88
35 | Cc1ccc(OCC(=O)Nc2cccc(-c3nnc(-c4ccccc4)o3)c2)c(C)c1 | -3.67
36 | CN(C)CCNc1cc(-c2ccncc2)nc2ccccc12 | 13.6
37 | O=C(CN1CCCCC1)n1c2ccccc2c2ccccc21 | 6.71
38 | CCN(CC)CCCNC(=O)C1CCN(c2ncnc3c2sc2cccc(F)c23)CC1 | 0.901
39 | CCN(CC)Cc1cc2[nH]c3c4ccc(Cl)cc4ncc3c2cc1OC | 2.58
40 | COc1ccc2nc(C)cc(Nc3ccc(N4CCOCC4)cc3)c2c1 | 0.195

From PubChem BioAssay AID651692 (Broad Institute, 2012)
